This is one part of a sample in which hits are shown more often than they occur.
ER stress death = ER stress cell death inhibition; CSM14.1 thapsigargin ER stress survival, ATP luminescence; AID 1010; relative survival (cellular ATP), % at 15 µg/mL (by protocol); 0.33% of 48,000 active;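 active = survival measured by cellular ATP above 50% at 15 µg/ml in the first screen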;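 also: cell death triggered by about 15 µM thapsigargin; ATP read 24 h after thapsigargin was added; plate controls were thapsigargin with DMSO for no effect and DMSO without thapsigargin for full effect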
Starred values were filed as active, the others as inactive.

SMILES	ER stress death
CN(C)c1ccc(C2Nc3ccc(C(=O)c4ccccc4)cc3NC3=C2C(=O)CCC3)cc1 (centres undefined)	97*
O=C1CCCC2=C1C(c1ccc([N+](=O)[O-])cc1)Nc1ccc(C(=O)c3ccccc3)cc1N2 (centres undefined)	121*
CN1c2ccccc2C(C)(C)C12C=Cc1cc(C=O)ccc1O2 (centres undefined)	-7
Cc1ccc(C2Nc3ccccc3NC3=C2C(=O)CC(c2ccc(Cl)cc2)C3)cc1 (centres undefined)	4
O=C(c1ccc([N+](=O)[O-])cc1)N1CCN(Cc2cccc3ccccc23)CC1	63*
Cc1ccc(C2(c3ccc(C)cc3)CC2C(=O)Nc2ccncc2)cc1 (centres undefined)	-1
CC(C)(C)c1ccc(C2=N/C(=C\c3ccc(C#N)cc3)C(=O)O2)cc1	4
Nc1ccc(Oc2ccc(N)c(N)c2)cc1	-6
Cc1ccccc1NC(=O)c1c(NC(=O)c2ccccc2Br)sc2c1CCCCC2	-1
CN(C)c1ccc(CNC(=O)C(O)(c2ccc(Cl)cc2)c2ccc(Cl)cc2)cc1	2
O=C(c1ccc(Cl)cc1)N1CCN(c2cccc(Cl)c2)CC1	-4
O=C(c1cccc(F)c1)N1CCN(Cc2cccc(F)c2)CC1	6
Fc1ccc(NC(=S)Nc2ccc(I)cc2)cc1	1
CSc1ccc(C2Nc3ccccc3NC3=C2C(=O)CC(c2ccc4c(c2)OCO4)C3)cc1 (centres undefined)	-3
Cc1ccc2ccccc2c1CSCC(=O)Nc1ccccc1	-2
COc1ccc(C2=CC(=O)CC(c3ccccc3)C2)cc1 (centres undefined)	-1
CCCCOC(=O)c1cccc(NC(=O)/C=C/c2ccc(OC)cc2)c1	-3
COc1ccc(C2CC(=O)C3=C(C2)Nc2ccccc2NC3c2ccccc2Br)cc1 (centres undefined)	8
Cc1ccn2c(-c3csc(Nc4cccc(O)c4)n3)c(C)nc2c1	40
CCC(C)c1ccc(OCCOc2ccc(/C=C3/SC(=S)N(C)C3=O)cc2OC)cc1 (centres undefined)	89*
O=[N+]([O-])c1ccc(N/N=C/c2cccc(Oc3ccccc3)c2)cc1	11
CC(C)(C)c1ccc(OCC(=O)Nc2cccc(C(=O)Nc3nccs3)c2)cc1	6
COc1ccc(C2CC(=O)C3=C(C2)Nc2ccccc2NC3c2ccc(OC)c(Br)c2)cc1 (centres undefined)	96*
CC(=O)N1c2ccccc2CC(N2CCCCC2)c2ccccc21 (centres undefined)	-5
O=C(O)c1ccc(-c2cccc(Br)c2)o1	3
SMILES	ER stress death
Cn1cc(/C=C/c2nc3ccccc3c(=O)n2-c2ccc([N+](=O)[O-])cc2)c2ccccc21	6
CCOc1cc(C2C(C(=O)OCC3CCCO3)=C(C)NC3=C2C(=O)CCC3)cc([N+](=O)[O-])c1O (centres undefined)	-3
CC(C)(C)C1CCc2c(sc3ncn(N)c(=N)c23)C1 (centres undefined)	-28
C=CCOc1ccc(C2C3=C(CC(C)(C)CC3=O)OC3=C2C(=O)CC(C)(C)C3)cc1OCC	7
Cc1nnc(SCC(=O)N2c3ccccc3C(C)(c3ccc(Br)cc3)CC2(C)C)s1 (centres undefined)	-2
COc1cccc(CN2CCN(C(=O)c3ccccc3)CC2)c1OC	-2
COc1ccc(N2C(=O)C3C(C2=O)N2C(c4ccco4)C4C(=O)N(c5ccc(OC)cc5)C(=O)C4N2C3c2ccco2)cc1 (centres undefined)	18
CC(=O)c1ccc(NN=C(C#N)C#N)cc1	2
COc1ccc(-c2nc3ccccc3c(C(=O)Nc3ccc(C)cc3)c2C)cc1	3
NC(=O)CCC(NC(=O)c1ccc(-c2ccccc2)cc1)C(=O)O (centres undefined)	3
COC(=O)C1=C(C)N(c2ccc(F)cc2)C(=O)/C1=C\c1ccc([N+](=O)[O-])cc1	-1
CCOc1ccccc1NC(=O)c1c(NC(=O)c2ccccc2F)sc2c1CCCCC2	12
O=C(Nc1ncccn1)c1ccc([N+](=O)[O-])o1	65*
COc1ccc(CCNC(=O)CN(c2ccc(Oc3ccccc3)cc2)S(C)(=O)=O)cc1OC	6
CCC(=O)N1c2ccccc2NC2=C(C(=O)CC(c3ccccc3)C2)C1c1ccc(F)cc1 (centres undefined)	106*
C=CCn1c(SCC(=O)N2c3ccccc3C(C)(c3ccccc3)CC2(C)C)nnc1-c1ccncc1 (centres undefined)	76*
CC(=O)C1=C(O)C(=O)N(c2ccccn2)C1c1cccnc1 (centres undefined)	12
COc1ccccc1CNC(=O)COc1ccc(C)cc1Br	10
Cc1cccc(/C=N/N2CCN(Cc3ccccc3Cl)CC2)c1	9
Cc1ccccc1CN1CCN(C(=O)c2cccc(Cl)c2)CC1	2
COc1cc(Cl)cc(/C=N/NC(=O)/C(=C\c2ccc3c(c2)OCO3)NC(=O)c2ccccc2)c1O	5
CCOc1ccc(C2Nc3ccccc3NC3=C2C(=O)CC(c2ccc(OC)cc2)C3)cc1OC (centres undefined)	5
COc1cc2nc(-c3ccc4c(c3)C(=O)N(c3ccccc3)C4=O)oc(=O)c2cc1OC	1
CCSc1nc(O)c(Cc2ccccc2)c(=O)n1-c1ccc(C)cc1	2
O=C(Nc1cccc(NC(=O)c2cccc3ccccc23)c1)c1ccc(Cl)cc1Cl	9
SMILES	ER stress death
COc1cccc(CNc2ccc3c(c2)ncn3-c2ccccc2)c1OC	89*
CCn1c2ccccc2c2cc(CN3CCN(C(=O)CC(C)C)CC3)ccc21	63*
O=C(c1cccs1)N1CCN(Cc2ccc(Cl)cc2)CC1	-4
O=[N+]([O-])c1cc(S(=O)(=O)Nc2cc(Cl)ccc2Cl)ccc1Cl	-2
Cc1ccc(S(=O)(=O)Oc2cccc(/C=C3\SC(=S)NC3=O)c2)cc1	-4
Cc1ccc(NC(=O)CC(C)C)cc1Cl	3
O=C1CC(c2ccccc2)CC2=C1C(c1cccc(Cl)c1Cl)Nc1ccccc1N2 (centres undefined)	-1
CC(=O)NC(c1ccc(C)cc1)c1c(OC(=O)COc2ccccc2)ccc2ccccc12 (centres undefined)	10
CN(C)CCCNC(=O)c1cc(Cl)ccc1Cl	5
CCOc1ccc(NC(=O)C2=C(C)NC(=S)NC2c2ccc(Br)cc2)cc1 (centres undefined)	11
CSc1nc(NC(N)=O)c2c3c(sc2n1)CC(C(C)(C)C)CC3 (centres undefined)	58*
CC(=O)c1ccc(N/C(=N/S(=O)(=O)c2ccc(Cl)cc2)c2ccccc2)cc1	3
Cc1ccc(-n2c(C)cc(/C=N/NC(=O)c3ccncc3)c2C)cc1C	67*
Cc1ccc(N2C(=O)NC(=O)/C(=C\c3ccc(OCc4cccc(C(=O)O)c4)cc3)C2=O)cc1	0
O=C1C=C(c2ccccc2)CC(c2ccccc2)C1n1nnc2ccccc21 (centres undefined)	95*
Cc1c(-c2cccs2)nc2ccccc2c1C(=O)O	-3
COc1cccc(-n2c(/C=C/c3c(C)[nH]c4ccccc34)nc3ccccc3c2=O)c1	1

Compound activity from PubChem BioAssay.
